According to the supplement of paper PMC6555819:

The sequences below were run on RXRa DBDmut IVT, anti-RXR (DBD mutation: RXRa K156A/R161A, NR concentration 90 nM) (assay: PBM binding z-score (relative to random genomic background probes); higher = stronger binding; sequences stand for … in GC…GCGATTGACAGCGTAGAATGAAGG).
Outline: (§1)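 Probes were double-stranded and carried 34-nt variable regions with direct-repeat seeds, single-nucleotide variants, half-site ablations and random human genomic background sequences, printed on custom Agilent 4×180K protein-binding microarrays. Arrays were incubated 1 h with ligand-free nuclear receptor dimers in PBS pH 7.4, 2% milk, 0.02% Triton X-100, 1 mM DTT, 0.2 mg/mL BSA and 0.4 mg/ml salmon testes DNA. Antibodies against each partner (one per run) detected binding, and scanned fluorescence was regression-normalized. Binding z-scores use the random background probes as reference.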

| Sequence | PBM binding z-score |
| --- | --- |
| TCATATAGGTTATACAGGTGAAAGTCGGCATCTA | 2.09 |
| AGAACGAAGGCACGCTGAGTTGATAGCAGAGTAG | -0.345 |
| CGTCAAAGTTCAACTACGGTAACGTAAAGCACGC | 4.64 |
| AGAATGAGGTTATTAAGATAAGGGAATTGCGGTC | 1.84 |
| TTACCAAGGTGAGCTGAGGACGTTGATCCAACTC | -0.741 |
| TAGCGTAGGTCATGCGGGCCAGTATAGTGTCGGC | 0.594 |
| TCAGATAGGTAAAAGGTGAAAGTCGGTGTGGTAA | 1.85 |
| GCTTGTAGACCAAGGTTAAGAAAGACTAAGCTAA | -0.149 |
| CCGACTGGGGCAAAGGTTACAATACTCAGTACGA | 0.382 |
| CCTACTGGGCCACGAAAGGTCACTGATTCAGTGA | -0.0819 |
| GGAACGATGGCAAAGTTGATAGCATCTGTCGACG | -0.199 |
| ATCTCTAGGTAACCAAGTTCAGTTAATGCCGAAC | 1.33 |
| ATATGAAGGTTAAGGGTCATTCAGGTTGGTTCGC | 2.14 |
| CCGACTGGGGCAAACGTTACCATACTCAGTACGA | 0.618 |
| TCATATAGGTAAAGGTCAAAGTCGAACGATATGA | 1.9 |
| TCGAGCAGGTTAGGGGCATTCAGAATGGCGTCGA | -0.111 |
| ACAGACAGGTGATGGAGGTAACTCAGGCTATCAT | -0.505 |
| ACTCGGAGGACAAAGGTCAGTGCTACGCCAGTGA | 1.36 |
| CCTACTGGGCCAGAAAGGTCATTGATGCCGATAA | 0.0732 |
| TTACCAAGGTGACAGGTCGTTGATGCACGCCTTG | 0.0135 |

| Sequence | PBM binding z-score |
| --- | --- |
| CTCGAAAGGTCGTGCTCAGGGGAGTATACCAAAC | 2.02 |
| ACTTGCGGGTCAACGAGGTTATAGCACGCGTATA | 2.41 |
| CCTACTGGGCCATTCACAGGTCATTGATCATATG | 0.46 |
| CCAGACAGGTGAGAAGGTAACTCAACCTCGATTA | 0.0591 |
| TCTTGTAGATCAACAGGAGGTTTAGAAAGATCGA | 0.348 |
| TCTATTAGTTGATTAGGGAAACCGAAACAGCGGA | 1.18 |
| CTACCAACGTGAACAAGGTCGTTGATTACTATTC | 1.53 |
| GCTAGCAGGCCATTCGGGTCACTCAATGACGGGC | 0.641 |
| TGGAGTAGGTTAGTCGGGGCATTCAGCCAACATA | -0.608 |
| ATATCTAGGTAAAGATAGTTCAGTGAATGCAAAT | 0.0845 |
| TCTTGTAGATCAAAGGTGAAGAAAGCCGAAGCCT | 0.392 |
| TCTTGTAGATCACCAGGAGGTTAAGAAAGATCGA | 0.396 |
| AGTCAAAGTTCACTGGGTAACGTAAGATTCAGCT | 4.4 |
| ATCTCTACGTAACAAGTTCAGTGAAAGAGAGGAC | 0.873 |
| CCTAGCAGGCAAATCTGGGTCACTCAAGGCTTGA | 0.0934 |
| CCTTACGGGTCACGAGGTGATAGCACGACGAGCG | 1.66 |
| TAGCCTAGGTTATTGGGCCAGTATAGTACGCATC | -0.294 |
| ACTATTAGTTGACTTAGGGCAACCTATACGACGC | 0.811 |
| ACAGACAGGTGAGTCAAGGTAACTCAGCTGGACG | -0.585 |

Each sequence was assayed on RXRa homodimer (NR concentration 180 nM) in the same assay as above.
Outline: as §1

| Sequence | PBM binding z-score |
| --- | --- |
| TCATATAGGTTATACAGGTGAAAGTCGGCATCTA | 2.2 |
| AGAACGAAGGCACGCTGAGTTGATAGCAGAGTAG | 0.0315 |
| CGTCAAAGTTCAACTACGGTAACGTAAAGCACGC | 5.18 |
| AGAATGAGGTTATTAAGATAAGGGAATTGCGGTC | 1.8 |
| TTACCAAGGTGAGCTGAGGACGTTGATCCAACTC | -0.041 |
| TAGCGTAGGTCATGCGGGCCAGTATAGTGTCGGC | 3.78 |
| TCAGATAGGTAAAAGGTGAAAGTCGGTGTGGTAA | 3.06 |
| GCTTGTAGACCAAGGTTAAGAAAGACTAAGCTAA | 0.485 |
| CCGACTGGGGCAAAGGTTACAATACTCAGTACGA | 4.11 |
| CCTACTGGGCCACGAAAGGTCACTGATTCAGTGA | 4.93 |
| GGAACGATGGCAAAGTTGATAGCATCTGTCGACG | -0.104 |
| ATCTCTAGGTAACCAAGTTCAGTTAATGCCGAAC | 0.444 |
| ATATGAAGGTTAAGGGTCATTCAGGTTGGTTCGC | 7.12 |
| CCGACTGGGGCAAACGTTACCATACTCAGTACGA | 0.251 |
| TCATATAGGTAAAGGTCAAAGTCGAACGATATGA | 7.64 |
| TCGAGCAGGTTAGGGGCATTCAGAATGGCGTCGA | 0.719 |
| ACAGACAGGTGATGGAGGTAACTCAGGCTATCAT | 0.156 |
| ACTCGGAGGACAAAGGTCAGTGCTACGCCAGTGA | 4.26 |
| CCTACTGGGCCAGAAAGGTCATTGATGCCGATAA | 5.18 |
| TTACCAAGGTGACAGGTCGTTGATGCACGCCTTG | 1.61 |

| Sequence | PBM binding z-score |
| --- | --- |
| CTCGAAAGGTCGTGCTCAGGGGAGTATACCAAAC | 4 |
| ACTTGCGGGTCAACGAGGTTATAGCACGCGTATA | 5.33 |
| CCTACTGGGCCATTCACAGGTCATTGATCATATG | 1.34 |
| CCAGACAGGTGAGAAGGTAACTCAACCTCGATTA | 0.59 |
| TCTTGTAGATCAACAGGAGGTTTAGAAAGATCGA | -0.0846 |
| TCTATTAGTTGATTAGGGAAACCGAAACAGCGGA | 0.472 |
| CTACCAACGTGAACAAGGTCGTTGATTACTATTC | 0.896 |
| GCTAGCAGGCCATTCGGGTCACTCAATGACGGGC | 1.81 |
| TGGAGTAGGTTAGTCGGGGCATTCAGCCAACATA | 0.023 |
| ATATCTAGGTAAAGATAGTTCAGTGAATGCAAAT | 0.518 |
| TCTTGTAGATCAAAGGTGAAGAAAGCCGAAGCCT | 1.75 |
| TCTTGTAGATCACCAGGAGGTTAAGAAAGATCGA | 1.14 |
| AGTCAAAGTTCACTGGGTAACGTAAGATTCAGCT | 4.47 |
| ATCTCTACGTAACAAGTTCAGTGAAAGAGAGGAC | 0.659 |
| CCTAGCAGGCAAATCTGGGTCACTCAAGGCTTGA | 0.625 |
| CCTTACGGGTCACGAGGTGATAGCACGACGAGCG | 6.44 |
| TAGCCTAGGTTATTGGGCCAGTATAGTACGCATC | 0.452 |
| ACTATTAGTTGACTTAGGGCAACCTATACGACGC | 0.654 |
| ACAGACAGGTGAGTCAAGGTAACTCAGCTGGACG | 0.518 |
